# Screening data deposited in PubChem by The Scripps Research Institute Molecular Screening Center.
# Fam108B inh: mouse Fam108B serine hydrolase inhibitors, primary screen, counter-screen for RBBP9 inhibitor project, biochemical, fluorescence polarization | AID 1947, 2009 | 0.33% of 300,000 active | recombinant Fam108B, FP-Rh probe fluorescence polarization | inhibition, % at 9.51 µM;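 active = inhibition above the screen mean inhibition plus 3 SD, computed separately per campaign, cut at about 18% in these data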;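 also: inhibitors lower polarization as less probe binds the enzyme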
# pPAFAH inh: pPAFAH enzyme inhibitors, primary screen, biochemical, fluorescence polarization, human | Platelet-activating factor acetylhydrolase (Homo sapiens), Q13093 | recombinant pPAFAH, FP-rhodamine probe fluorescence polarization | inhibition, % at 3.39 µM | 1.5% of 330,000 active | AID 463082, 2010;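 active = inhibition above the mean inhibition across the screen plus 3 SD, cut at about 25% in these data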;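 also: inhibitors block binding of the rhodamine activity-based probe so polarization drops; 0% = enzyme with DMSO and 100% = wells lacking pPAFAH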
# PAFAH1B2 FP inh: PAFAH1B2 enzyme inhibitors, primary screen, biochemical, fluorescence polarization, human; Platelet-activating factor acetylhydrolase IB subunit alpha2 (Homo sapiens), P68402; recombinant PAFAH1B2, FP-rhodamine activity probe; inhibition, % at 3.39 µM; 1.2% of 340,000 active; AID 492953, 2010;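 active = inhibition above the mean of all tested compounds plus 3 SD, cut at about 24% in these data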;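 also: 0% = enzyme with DMSO and 100% = wells lacking PAFAH1B2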
# Target sequence (P68402 whole entry, looked up): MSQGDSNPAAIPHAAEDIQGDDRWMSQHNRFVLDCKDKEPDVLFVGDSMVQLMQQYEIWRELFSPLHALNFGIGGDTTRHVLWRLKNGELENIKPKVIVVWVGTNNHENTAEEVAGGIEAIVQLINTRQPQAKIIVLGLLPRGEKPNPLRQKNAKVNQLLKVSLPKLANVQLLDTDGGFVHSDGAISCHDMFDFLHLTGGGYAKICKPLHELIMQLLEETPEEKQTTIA
# PME-1 inh: PME-1 inhibitors via competitive probe labeling, primary screen, biochemical, fluorescence polarization, FP-Rh probe, HTS | Protein phosphatase methylesterase 1 (Homo sapiens), Q9Y570 | inhibition, % at 5.9 µM | 0.53% of 320,000 active | recombinant PME-1;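 active = inhibition above the campaign mean of all compounds plus 3 SD, cut at about 26% in these data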;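 also: competitive labeling of PME-1 active site by serine hydrolase directed probe; 0% = PME-1 with DMSO and 100% = wells lacking PME-1 enzyme; inhibitors block probe labeling so polarization falls and inhibition rises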
# PAFAH1B3 FP inh: PAFAH1B3 enzyme inhibitors, primary screen, biochemical, fluorescence polarization, human. Platelet-activating factor acetylhydrolase IB subunit alpha1 (Homo sapiens), Q15102. recombinant PAFAH1B3, FP-rhodamine probe. inhibition, % at 3.39 µM. 0.28% of 340,000 active;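 active = inhibition above the screen-wide average of all tested compounds plus 3 SD, cut at about 25% in these data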;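 also: 0% = enzyme with DMSO only and 100% = wells lacking PAFAH1B3 protein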
# Target sequence (Q15102 whole entry, looked up): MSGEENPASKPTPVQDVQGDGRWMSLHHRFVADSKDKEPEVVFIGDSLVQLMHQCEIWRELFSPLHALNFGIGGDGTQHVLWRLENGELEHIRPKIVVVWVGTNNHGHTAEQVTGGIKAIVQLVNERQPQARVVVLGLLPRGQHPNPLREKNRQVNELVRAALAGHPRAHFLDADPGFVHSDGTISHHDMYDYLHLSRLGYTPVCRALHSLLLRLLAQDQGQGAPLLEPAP
# PAFAH2 inh: PAFAH2 enzyme inhibitors, primary screen, biochemical, fluorescence polarization, human; AID 492956, 2010; inhibition, % at 3.39 µM; recombinant PAFAH2, FP-rhodamine activity probe; 0.99% of 340,000 active;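 active = inhibition above the mean over all tested compounds plus 3 SD, cut at about 30% in these data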;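 also: inhibitors block probe labeling of enzyme so polarization drops; 0% = enzyme with DMSO and 100% = wells lacking PAFAH2 protein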
# pPAFAH FP conf: pPAFAH (PLA2G7) enzyme inhibitors, confirmation, biochemical, fluorescence polarization, human; inhibition, % at 3.39 µM; recombinant pPAFAH, FP-Rh probe fluorescence polarization; 72% of 2,300 active; shares compounds with pPAFAH inh; AID 463230, 2010;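 active = mean inhibition of the triplicate above the hit cutoff set for the earlier primary screen, cut at about 25% in these data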;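 also: 0% = enzyme with DMSO and 100% = wells lacking pPAFAH enzyme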
# The depositor's hits bear a star; x = no result given. A selection: hits, their analogues and other compounds. The true share with any hit is near 2.9%.
SMILES,Fam108B inh,pPAFAH inh,PAFAH1B2 FP inh,PME-1 inh,PAFAH1B3 FP inh,PAFAH2 inh,pPAFAH FP conf
Cc1ccc(S(=O)(=O)N2CCC(NC(=O)C3CCCCC3)CC2)cc1,1,1,-2,-3,-3,-7,x
Cc1ccc(NC(=O)COC(=O)c2oc3ccccc3c2C)cc1S(=O)(=O)N1CCOCC1,x,x,1,x,3,23,x
CC(C)=CCC/C(C)=C/CNC(=O)C[C@H]1C[C@H](C(=O)N2CCCCC2)[C@@]2(C)c3[nH]c4cc(-c5ccco5)ccc4c3CCN2C1=O,x,41*,1,x,5,8,23
Cc1csc(=O)n1CCC(=O)OC(C)C(=O)NCc1ccccc1 (stereo unspecified),x,0,5,x,4,1,x
O=C(CCCN1C(=O)/C(=C/c2ccco2)SC1=S)Nc1cccc(C(=O)O)c1,14,50*,7,-20,5,11,5
COc1ccc(Cl)cc1C(=O)NNC(=O)c1[nH]c(C)c(C(C)=O)c1C,x,54*,-2,x,10,5,7
CC1CCCC(NC(=O)COC(=O)COc2ccc(Br)cc2)C1C (stereo unspecified),x,16,18,x,4,-4,x
CN(C(=S)Nc1ccc(SC(F)F)cc1)c1ccc(O)cc1,2,51*,8,6,3,4,2
CCCCn1c(N)c(N(CCOC)C(=O)c2cc(-c3ccc(F)cc3)nc3ccccc23)c(=O)[nH]c1=O,-1,-1,8,1,4,3,x
CCNc1ccc(Br)cc(C(=O)/C=C/c2c(Cl)cccc2Cl)c1=O,18,44*,1,13,6,36*,28*
CCCc1cc2c(-c3ccccc3)cc(=O)oc2cc1OCc1ccc(C(=O)O)o1,-3,54*,7,12,-1,-2,48*
COCCN(C(=O)COC(=O)CCn1c(C)csc1=O)c1c(N)n(Cc2ccccc2)c(=O)[nH]c1=O,1,-3,4,0,1,-4,x
COC(=O)CCc1c(C)c(C(=O)c2ccc(F)cc2)c2ccccn12,2,8,4,3,7,5,x
CN(CC(=O)Nc1ccc(F)cc1)C(=O)COC(=O)Cc1cccs1,-3,-8,-3,-6,4,-2,x
CCCCC(=O)NC(c1cccs1)c1cc(Cl)c2cccnc2c1O (stereo unspecified),3,45*,6,10,13,17,32*
COc1ccc(C(C)(C)C)cc1NC(=O)c1ccccc1-n1cnnn1,x,2,-1,x,-2,-9,x
O=C(Nc1cccc(Cl)c1)Nc1nnc(-c2ccncc2)s1,0,42*,7,-34,-4,8,35*
Cc1cccc(C)c1NC(=O)CN(C)C(=O)c1cc(S(=O)(=O)N(C)C)ccc1N1CCCC1,-4,35*,-3,-2,7,2,4
N=C1/C(=C\c2ccc(-c3cccc(Cl)c3)o2)C(=O)N=C2SC=C(c3ccccc3)N12,9,43*,3,17,2,-15,40*
Cc1c(NC(=S)N/N=C/c2cc([N+](=O)[O-])ccc2O)c(=O)n(-c2ccccc2)n1C,3,47*,19,-1,25,23,17
Cc1nc2cc(-c3ccsc3-n3c(C)ccc3C)[nH]n2c(=O)c1Cl,6,55*,3,-5,6,84*,47*
O=C(c1ccc(F)c(S(=O)(=O)N2CCOCC2)c1)N1CCc2ccccc21,-2,6,-2,4,3,-6,x
Oc1ccc(Cl)cc1C=Nc1ccccc1Br,0,0,2,-2,12,8,x
CCCCC(=O)c1c(O)c2ccccc2oc1=O,3,11,-1,-2,6,1,x
O=C1/C(=C/c2ccc(F)cc2)SC(=S)N1Nc1ncc(C(F)(F)F)cc1Cl,-1,9,-4,3,-6,2,x
SMILES,Fam108B inh,pPAFAH inh,PAFAH1B2 FP inh,PME-1 inh,PAFAH1B3 FP inh,PAFAH2 inh,pPAFAH FP conf
CCOC(=O)N1CCN(C(=O)c2cccc(S(=O)(=O)Nc3ccc(F)cc3)c2)CC1,x,x,1,x,1,3,x
CN1C(C(=O)NCc2ccco2)=CC(c2ccc(F)cc2)=NS1(=O)=O,-3,67*,-7,5,-7,3,10
COCCNC(=O)/C(C#N)=C/c1cc(C)n(-c2ccc(C)cc2)c1C,0,55*,1,-1,7,8,52*
Cc1cccc(C)c1NC(=O)CSc1n[nH]c(=O)n1C1CC1,x,-1,7,x,0,1,x
CCOC(=O)C1=C(C)N(CCCC(=O)O)C(=O)NC1c1cc2ccccc2c2ccccc12 (stereo unspecified),2,4,x,0,x,x,x
Cc1cc(C(=O)OCC(=O)Nc2c(Cl)cccc2Cl)c(C)o1,x,2,0,x,7,27,x
N#Cc1c(-c2ccccc2Cl)cc(-c2ccccc2)nc1Br,-2,35*,1,-7,-5,3,16
O=C(COc1ccccc1)N=C1SC2CS(=O)(=O)CC2N1c1cccc(F)c1 (stereo unspecified),1,11,4,6,3,2,x
O=[N+]([O-])c1ccccc1-c1ccc(/C=N/n2cnnc2)o1,-6,10,0,4,-2,3,x
O=C(CN1C(=O)/C(=C/c2ccco2)SC1=S)Nc1ccc(C(=O)O)c(O)c1,2,41*,-1,-57,7,9,14
CC1CCCC(C)N1C(=O)CN1C(=O)NC2(CCOc3ccccc32)C1=O (stereo unspecified),x,x,2,x,2,-4,x
CCCCC1CC(/C(C)=N/NC(N)=O)OC1=O (stereo unspecified),-1,58*,-1,-6,10,-3,2
O=C(O)/C(CC(=O)c1ccc(Cl)cc1)=N/Nc1ccc([N+](=O)[O-])cc1[N+](=O)[O-],12,35*,20,27*,10,21,72*
Cc1cc([N+](=O)[O-])ccc1Nc1nc2ccccc2n2cnnc12,5,37*,8,4,4,-3,5
O=C(N/N=C\c1c(O)ccc2ccccc12)c1cncc(Br)c1,16,41*,7,18,20,3,58*
